Screens as filed in PubChem BioAssay.
Shown are actives, neighbours in structure and some others; about 11% of the full set was active somewhere.
HCV inhibitor = qHTS Assay for Inhibitors of Hepatitis C Virus (HCV) | Huh7.5.1 HCVcc-Cre infection, luciferase reporter, 44 h | hit rate 3.4% among 340,000 | Potency, µM (doses to about 41.8 µM), without a hit: at the top dose activity change, negative = inhibition, actives largely listed as inhibitors
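Infectious HCV cell culture screen: compound-treated cells (1,000/well, pre-plated 4 h) are infected with HCVcc-Cre at roughly 0.5 moi and grown 44 h. Infection is quantified by luciferase signal after 15 min substrate incubation at room temperature.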
AmpC no deterg = qHTS Inhibitors of AmpC Beta-Lactamase (assay without detergent); P00811; AmpC nitrocefin hydrolysis, absorbance 480 nm, 0.0001% Triton; Potency, µM (series often up to 57.1 µM), inactives show at the top dose activity change, negative = inhibition, most hits filed as inhibitors; hit rate 0.52% among 330,000; AID 485341, 2010;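 further: plate controls were no compound for no effect and no enzyme for full effect; nearly all actives have a fitted effect of over 20% in size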
Target sequence (P00811 whole entry, looked up): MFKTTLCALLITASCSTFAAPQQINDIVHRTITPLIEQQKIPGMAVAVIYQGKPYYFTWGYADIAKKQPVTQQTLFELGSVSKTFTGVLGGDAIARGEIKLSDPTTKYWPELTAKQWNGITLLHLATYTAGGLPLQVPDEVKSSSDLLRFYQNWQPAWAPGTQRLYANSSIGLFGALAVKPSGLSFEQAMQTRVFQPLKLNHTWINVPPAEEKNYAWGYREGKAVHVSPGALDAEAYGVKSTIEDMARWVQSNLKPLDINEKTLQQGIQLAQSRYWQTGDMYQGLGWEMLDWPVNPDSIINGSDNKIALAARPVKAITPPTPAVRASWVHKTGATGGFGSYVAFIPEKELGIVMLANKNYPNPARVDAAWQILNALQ
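AmpC (5.3 nM in the dispensed reagent) in 20 mM phosphate pH 7.0 with 0.01% (detergent screen) or 0.0001% Triton X-100 was preincubated with compounds for 15 min at room temperature. Nitrocefin was then added from an 800 uM solution, and hydrolysis was followed at 480 nm.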
Pf growth 96h = Primary qHTS for delayed death inhibitors of the malarial parasite plastid, 96 hour incubation; P. falciparum luciferase reporter growth, 96 h; Potency, µM (doses to about 28.7 µM), without a hit: top-dose activity change, negative = inhibition, usual class: inhibitors; hit rate 6.9% among 320,000; AID 504834, 2011
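Delayed-death screen, second-generation endpoint: infected erythrocytes, 2% hematocrit, 0.05% parasitemia final; 96 hours at 37 C, 5% CO2; luciferase detection reagent; luminescence decrease equals reduced growth.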
AMA1 RON2 block = qHTS for Inhibitors of AMA1-RON; Towards Development of Antimalarial Drug Lead: Primary Screen. Plasmodium falciparum AMA1 (3D7) - RON2 peptide interaction. AlphaScreen AMA1-biotinylated RON2 peptide binding. Potency, µM (highest dose often 58.2 µM), for inactives: top-dose activity change, negative = inhibition, hits mostly inhibitors. hit rate 0.2% among 360,000;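 further: 0% = vehicle wells and -100% = peptide control; nearly all actives have a fitted effect of over 45% in size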
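AMA1 (3D7) with his tag at 25 nM final met compounds first, then biotinylated RON2 peptide at 25 nM; detection used donor plus acceptor beads, 10 µg/mL apiece, read by AlphaScreen after 30 min at room temperature.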
Pf growth 48h = Primary qHTS for delayed death inhibitors of the malarial parasite plastid, 48 hour incubation; P. falciparum luciferase growth in erythrocytes, 48 h; Potency, µM (series often up to 28.7 µM), for inactives: at the highest dose activity change, negative = inhibition, actives largely listed as inhibitors; hit rate 5.9% among 310,000; AID 504832, 2011
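Erythrocytes infected with P. falciparum carrying an integrated firefly luciferase reporter (2% hematocrit, 0.1% parasitemia final) were exposed to compounds in RPMI 1640 with 0.5% Albumax at 37 C, 5% CO2. Growth inhibition was scored as reduced luminescence.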
AmpC inh detg = qHTS Inhibitors of AmpC Beta-Lactamase (assay with detergent) | AmpC hydrolysis of nitrocefin, absorbance 480 nm, 0.01% Triton | Potency, µM (highest dose often 114 µM), for the others: at the top dose activity change, negative = inhibition, usual class: inhibitors | hit rate 0.041% among 370,000 | AID 485294, 2010;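 further: 0% = no-compound wells and -100% = no-enzyme wells; nearly all actives have a fitted effect of over 25% in size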
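20 mM phosphate pH 7.0 + 0.01% (detergent screen) or 0.0001% Triton X-100; 5.3 nM AmpC reagent; cpd preinc 15 min RT; nitrocefin (800 uM stock) to start; A480 q20 s × 4 min; Activity was normalised to no-enzyme and no-compound control wells.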
An asterisk follows results filed as active; ? = inconclusive; . = no result shown; [ ] = dose if it differs, or a comment. The call rests on the fitted dose curve; in most records, active means well fitted curve in the direction sought with a large enough effect; inconclusive means small, poorly fitted or top-dose-only effect, or another doubt; inactive means no such curve, though single readings can be large; an effect the other way counts as inactive or inconclusive. Unless noted, on the % scale 0 is the no-effect control and ±100 the full control effect; potency means the concentration at half of the fitted maximal effect.

SMILES	HCV inhibitor	AmpC no deterg	Pf growth 96h	AMA1 RON2 block	Pf growth 48h	AmpC inh detg
Cc1ccccc1CSc1nnc2[nH]c(=O)cc(C)n12	.	.	.	.	.	0.1%
COc1ccc(Cc2nc3c4c(ncn3n2)Oc2ccc3ccccc3c2C4c2ccc(OC)c(OC)c2)cc1 (configuration not stated)	?	-6.9%	?	-7.9%	1.65µM*	-3.8%
COc1ccc2cc(CNCCOCCOCCNCc3ccc4cc(OC)ccc4c3)ccc2c1	3.98µM*	.	.	-8.4%	.	.
CN(C)c1ccc(Sc2ccc3nc(N)nc(N)c3c2)cc1	.	.	.	10µM*	.	.
Cc1nnc(NCc2ccco2)c2ccccc12	4.1%	-9.7%	11.5%	2.0%	19.6%	?
OC(COCc1ccc2c(c1)OCO2)CN1CCCCC1 (configuration not stated)	10.4%	-24.3%	11.7µM*	6.9%	0.0%	-4.7%
CC(=O)c1c(C)oc2c1C(=O)c1ccccc1C2=O	8.91µM*	-9.0%	-29.3%	-4.8%	?	-8.1%
c1ccc(CNc2nc3ccccc3[nH]2)cc1	9.2%	-26.8%	-4.3%	5.4%	-22.7%	-10.5%
CCOc1ccc(NC(=O)CSc2nnc3c(C)cc4ccccc4n23)cc1	.	.	.	.	.	1.0%
COCCn1c(-c2cccc(Br)c2)nc2c(c(=O)c3ccccc3n2C)c1=O	-1.9%	-11.4%	?	-7.1%	?	-0.7%
Cc1cc(Cl)c(S(=O)(=O)N2CCCCCC2)cc1OCC(=O)NC1CCCCC1	-1.9%	46.6%	0.0586µM*	31.1%	.	1.9%
CCc1ccc(C(=O)c2cn(CC(=O)Nc3cccc(OC)c3)c3ccc(OC)cc3c2=O)cc1	.	2.7%	2.94µM*	.	11.7µM*	9.5%
Cc1cc(C)c(NC(=O)c2cc(C(=O)O)ccc2C(=O)O)c([N+](=O)[O-])c1	1.6%	-18.8%	2.33µM*	-18.7%	-4.6%	1.4%
COc1cc(CCC(=O)Nc2ccc(S(=O)(=O)NC3=NCCCCC3)cc2)cc(OC)c1OC	-16.6%	-8.7%	10.4µM*	2.4%	-28.7%	-11.3%
COCc1cc(C)nc2sc3c(c12)NC(c1ccc(O)cc1)N(c1ccc(OC)cc1)C3=O (configuration not stated)	.	.	.	.	.	19.0%
Cc1ccc(C(=O)N2CCN(Cc3cc(=O)n4nc(-c5ccccc5)sc4n3)CC2)cc1	.	.	.	.	.	23.6%
Cc1ccc(-n2c(Cl)c(Cl)nc(Cl)c2=O)cc1	7.08µM*	-2.8%	?	-1.6%	-24.9%	?
CCN(CC)c1ccc2cc(-c3nc(-c4ccccc4)no3)c(=O)oc2c1	.	.	.	.	.	1.3%
COc1ccc(C(CNC(=O)c2cc3ccccc3cc2O)N2CCOCC2)cc1 (configuration not stated)	3.4%	?	10.4µM*	-13.4%	9.28µM*	-15.7%
COc1ccc(-n2nc(C(=O)N3CCCCC3)c3c4ccccc4n(C)c3c2=O)cc1Cl	.	.	.	.	.	2.4%
Cc1ccc(Sc2ncccc2C(=O)NCC(c2ccc(F)cc2)N2CCOCC2)cc1C (configuration not stated)	-6.0%	198.7%	?	4.5%	11.7µM*	-14.6%
COc1ccc(CNC(=O)c2ccc(Cn3c(=O)c4cccn4c4cccnc43)cc2)c(OC)c1	.	.	.	.	.	1.4%
CC(=O)Nc1nonc1-c1nnc(SCC(=O)Nc2cc(C)cc(C)c2)n1C	.	.	.	.	.	14.3%
CCCCCCC(=O)Nc1nc(C)c(-c2csc(Nc3ccccc3OC)n2)s1	-13.5%	-50.9%	3.7µM*	-4.2%	?	2.9%
COc1ccccc1NS(=O)(=O)c1cc(C(=O)NCC(c2ccco2)N(C)C)ccc1C (configuration not stated)	-24.5%	-5.4%	?	-5.8%	-18.8%	-1.1%
SMILES	HCV inhibitor	AmpC no deterg	Pf growth 96h	AMA1 RON2 block	Pf growth 48h	AmpC inh detg
CCOc1ccc(-c2[nH]nc3c2C(c2ccc4c(c2)OCO4)C(C#N)=C(N)O3)cc1OC (configuration not stated)	21.4%	-56.5%	13.1µM*	-8.1%	-16.4%	0.2%
Nc1nc(-c2ccccc2)c(N=Nc2ccccc2Cl)s1	11.2µM*	-33.7%	?	14.1µM*	?	?
COCCN(C(=O)c1snc(C(N)=O)c1N)C(C(=O)NC1CCCC1)c1cc(OC)c(OC)c(OC)c1 (configuration not stated)	0.9%	14.7%	?	0.1%	-5.7%	-12.6%
N#Cc1cc(C(=O)c2ccccc2O)cn(-c2ccc(Cl)cc2)c1=O	?	-59.5%	32.2%[5.75 µM]	-0.3%	?	-0.1%
Cc1cccc(-n2nc(CC#N)c(C#N)c2N)c1	1.3%	-12.3%	13.9%	17.2%	19.3%	-0.1%
COc1cc(C(=O)OCc2ccc(C)cc2)cc(NC(=O)c2cccs2)c1OC	?	-29.8%	10.4µM*	3.0%	8.28µM*	-1.3%
COc1ccc(NC(=O)c2sc3nc(C)c(C(=O)Nc4ccc(C)cc4C)c(-c4cccs4)c3c2N)cc1	.	.	.	.	.	-8.8%
CC1=NN(c2ccc(C)c(C)c2)C(=O)/C1=C\C=C\c1ccc([N+](=O)[O-])o1	11.2µM*	-37.6%	?	-16.0%	0.5%	-0.2%
CC(C)CCNC(=O)c1cc(Sc2ccc(F)cc2F)nc2ccccc12	.	.	.	.	.	2.0%
COc1ccc(C(=O)N/N=C/c2ccc(OC)c(OS(=O)(=O)c3ccccc3)c2)cc1	10µM*	-43.5%	?	-4.3%	?	-6.6%
Cc1nc2nc(NC(=O)CC(C)C)[nH]n2c(=O)c1Cc1ccccc1	.	.	.	.	.	8.3%
CCOC(=O)C1C(=O)C=C(c2ccc(C)cc2)CC1c1cccc([N+](=O)[O-])c1 (configuration not stated)	?	-11.8%	6.57µM*	-13.4%	?	-5.5%
O=C(CSc1ncc2c(n1)-c1cc(Cl)ccc1N(Cc1ccccc1)S2(=O)=O)NCc1ccccc1	.	.	.	.	.	1.3%
CC1CCN(S(=O)(=O)c2ccc3c(c2)N(CC(=O)NCCc2ccc(Cl)cc2)C(=O)CO3)CC1	.	.	.	.	.	8.8%
Cn1c2cc(B(O)O)sc2c2cnn(Cc3c(F)cccc3Cl)c(=O)c21	.	5.01µM*	10.4µM*	.	13.1µM*	2.51µM*
CCCCC(=O)Nc1cccc2c1C(=O)N(c1ccccc1)C2=O	1.3%	11.8%	0.928µM*	21.0%	3.4%	?
Cn1c(=O)n(C)c2cc(N3CCCCC3)c(NC(=O)c3ccc(Cl)cc3)cc21	.	.	.	.	.	-7.9%
Cc1ccc(C)c(NC(=O)Cn2c(=O)n(-c3ccccc3C)c(=O)c3c2c2cc(C)ccc2n3C)c1	.	.	.	.	.	0.7%
